Experimental data taken from PubChem BioAssay AID624417 (National Center for Advancing Translational Sciences (NCATS), 2012).
About 6,400 (1.6%) of roughly 410,000 compounds were called active. Inconclusive results (about 20%) are left out. Only a selection was taken, and actives are over-represented in it overall. Unmarked numbers belong to inactive results. The call rests on the fitted dose curve; in most records, active means well fitted inhibition curve with a large enough effect; inconclusive means small, poorly fitted or top-dose-only effect; inactive means no such curve, though single readings can be large or run the other way.

Target: Glucagon-like peptide 1 receptor (Homo sapiens) (UniProt P43220)
Sequence (P43220 whole entry, looked up): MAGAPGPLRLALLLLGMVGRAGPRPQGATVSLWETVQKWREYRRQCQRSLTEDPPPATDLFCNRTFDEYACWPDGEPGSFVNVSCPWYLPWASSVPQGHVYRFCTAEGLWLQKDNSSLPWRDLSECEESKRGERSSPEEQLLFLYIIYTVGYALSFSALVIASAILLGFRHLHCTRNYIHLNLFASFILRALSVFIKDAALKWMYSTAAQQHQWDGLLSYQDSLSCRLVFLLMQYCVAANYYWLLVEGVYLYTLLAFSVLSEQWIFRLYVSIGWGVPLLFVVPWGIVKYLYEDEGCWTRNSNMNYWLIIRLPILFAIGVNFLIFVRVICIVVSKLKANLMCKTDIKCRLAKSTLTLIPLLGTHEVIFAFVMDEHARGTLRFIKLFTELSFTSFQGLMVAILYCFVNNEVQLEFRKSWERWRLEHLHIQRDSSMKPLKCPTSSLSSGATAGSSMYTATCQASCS
Assay: qHTS of GLP-1 Receptor Inverse Agonists (Inhibition Mode); further: nearly all actives have a fitted effect of over 55% in size
Conditions: HEK293 GLP-1R CRE-luciferase, luminescence, 24 h, GLP-1R form is constitutively active; series mostly up to 38.3 µM; activity change, negative = inhibition: at the top concentration
Summary of the method: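 Cells are plated, allowed 12 hours at 37 deg C, then treated with compounds for 24 hr before luciferase detection reagent is added and luminescence is read after 12 min at room temperature. The HEK293 line carries constitutively active GLP-1R with a cAMP-responsive reporter.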
On the % scale 0 is the no-effect control and ±100 the full control effect; potency means the concentration at half of the fitted maximal effect.

Compound | activity change, negative = inhibition | Potency
COc1ccc(NC(=O)CN2C(=O)C(c3ccccc3)=NC23CCCCCC3)cc1OC | -8.64% | 
Cc1ccc(CN2CCc3nc(N4CCN(C)CC4)ncc3C2)cc1 |  | 7.94 µM (active)
Cc1nc(Nc2ccccc2F)c2nnn(Cc3ccccc3Cl)c2n1 | 28.2% | 
O=c1cc(Cn2nnc(-c3ccc(Cl)cc3)n2)nc2sccn12 | 0% | 
O=c1c2cc(Br)ccc2nc(-c2cccc(Cl)c2)n1O | -27.4% | 
S=c1[nH]nc(-c2ccc(Cl)cc2)n1CC1CCCO1 (configuration not stated) |  | inactive
O=C(C(=O)N1CCC(c2ccccc2)CC1)c1ccccc1 | 16% | 
Cc1ccccc1CN1C(=O)CSCC1(C)C(=O)Nc1c(C)cccc1C (configuration not stated) | 8.92% | 
CC1(C(=O)NS(=O)(=O)c2ccccc2)CCN1C(=O)c1ccccc1 (configuration not stated) | 22.7% | 
CCCc1c(C)nc2scc(-c3ccc(Cl)cc3)n2c1=O | -2.09% | 
CCC(=O)Nc1ccc(C(=O)N2CCN(C(=O)c3ccco3)CC2)cc1 | 9.34% | 
CCCNC(=O)C1(C)CCN(C(=O)c2ccccc2OC(F)(F)F)C1 (configuration not stated) | -9.35% | 
CCc1nc2ccc(C(=O)N(C)Cc3ccco3)cn2c1N(C)C(=O)Cc1ccccc1 | -3.62% | 
CC1(C)CC(=O)C=C(c2ccc(COC(=O)c3cc(F)cc(F)c3)cc2)C1=O | -15.2% | 
COc1ccc(NC(=O)C2Cc3c(-c4cccc(NC(C)=O)c4)ccnc3O2)cc1OC (configuration not stated) | -39% | 
COc1ccc(Nc2nnc(C)c3ccccc23)cc1 | 17.4% | 
Cc1ccc(F)cc1NC(=O)CSCc1c(C)noc1C | -3.47% | 
Cn1nccc1C(=O)N1CCCC(C(=O)c2ccc(Oc3ccccc3)cc2)C1 (configuration not stated) |  | 3.55 µM (active)
COc1ccc(Cl)cc1NC(=O)CSc1nc2ccccc2c2nc(-c3ccccc3)nn12 | 9.31% | 
CC1(C(=O)NS(=O)(=O)c2cccs2)CCN1C(=O)Cc1ccc(-c2ccccc2)cc1 (configuration not stated) | -22.6% | 
COc1ccc(C(CNC(=O)c2cccc(S(=O)(=O)Nc3ccc(Br)cc3)c2)N(C)C)cc1 (configuration not stated) |  | 10 µM (active)
Cc1ccc(S(=O)(=O)N2CCN(c3ccccc3)CC2)cc1C | -2.13% | 
CCCNC(=O)C1(C)CCN(C(=O)c2ccc(F)cc2Cl)C1 (configuration not stated) | 11.7% | 

Compound | activity change, negative = inhibition | Potency
C[C@@H]1CN([C@@H](C)CO)S(=O)(=O)c2ccc(-c3ccc(C(=O)N(C)C)cc3)cc2O[C@@H]1CN(C)Cc1ccccc1C(=O)O | 3.03% | 
O=C(NCC(F)(F)F)c1ccc(S(=O)(=O)NCCc2ccc3c(c2)OCCO3)cc1 | -6.37% | 
CCCN(CC(=O)Nc1ccccc1C)C(=O)c1ccc(OCC(=O)N2CCOCC2)c(OCC)c1 | 7.89% | 
CCc1cccc(C)c1NS(=O)(=O)c1ccc(-c2cc(C)no2)s1 | -48% | 
Cc1ccc(-c2ccc(C3=CC(=O)CC(C)(C)C3=O)cc2)cc1 | 4.58% | 
COc1ccccc1CNC(=O)c1cc(-c2cc(F)ccc2OC)n[nH]1 | -19.5% | 
O[C@H]1CN(Cc2cccs2)[C@@H](c2ccc(Cl)cc2)C[C@@H]1n1cc(C2CC2)nn1 | 1.31% | 
O=C(NCCS(=O)(=O)N1CCN(c2ccccc2)CC1)c1cc(=O)c2ccccc2o1 | -0.814% | 
COc1ccccc1NS(=O)(=O)c1ccc(C)c(C(=O)NCC(c2ccco2)N(C)C)c1 (configuration not stated) | 14.3% | 
O=C(CCc1ccccc1)NCc1ccc2c(c1)CCN2C(=O)c1ccccc1 | 2.5% | 
COc1cc(OC)cc(C(=O)NC2CCN(C(=O)N3c4ccccc4Sc4ccccc43)CC2)c1 |  | 10 µM (active)
COc1ccccc1NC(=O)c1cc(C2CC2)nc2c1c(C)nn2-c1ccc(C)cc1 | -11.6% | 
Cc1ccccc1C(OCC(O)CN1CCCCC1CCO)c1ccccc1 (configuration not stated) |  | 10 µM (active)
Cc1ccc2nc(N(CCN(C)C)C(=O)C3=COCCO3)sc2c1 | -23.3% | 
Cc1ccc(C)c(C(O)c2ncc(-c3cccc4ccccc34)[nH]2)c1 (configuration not stated) | -13.6% | 
O=C(NNc1ccccc1Cl)C(O)(c1cccc(C(F)(F)F)c1)c1cccc(C(F)(F)F)c1 |  | 3.98 µM (active)
CN(Cc1c(F)cccc1Cl)C(=O)COC(=O)Cn1cnc2ccccc2c1=O | 8.86% | 
Cc1ccc(C(=O)N2CCCC2)c(F)c1F | 0% | 
Cc1c(Br)cc(C(=O)N2CCCCCC2)c(C)c1C |  | 10 µM (active)
O=C(NC1(C(F)(F)F)N=C(c2ccccc2)N(C2CCCCC2)C1=O)c1ccccc1F (configuration not stated) |  | 11.2 µM (active)
N#Cc1ccc(-c2nc3c(Cl)cc(C(F)(F)F)cn3c2Cc2ccccc2C(F)(F)F)cc1 | 5.12% | 
O=C(O)c1ccc(N=NN2CCOCC2)cc1 | 0.44% | 
C=CC[C@@H](CC(=O)N[C@@H](CO)Cc1ccccc1)C(=O)N[C@H](COC(=O)[C@H](CC=C)CC(=O)OC(C)(C)C)Cc1ccccc1 | 18.1% | 

Compound | activity change, negative = inhibition | Potency
Cc1ccc(-c2nc3c(C)cc(Br)cn3c2Cc2ccccc2)cc1 | -18.4% | 
Oc1ccc(-c2nc3ccccc3nc2-c2ccc(O)cc2O)c(O)c1 |  | 4.47 µM (active)
CC1=C(C(=O)N2CCOCC2)CC(CC(=O)NCc2cccc3ccccc23)C(=O)N1CCC1=CCCCC1 (configuration not stated) | -26.4% | 
CCOC(=O)/C(=N\Nc1cc(Cl)ccc1Cl)N1CCN(C)CC1 |  | 10 µM (active)
CC(Sc1ccc(S(=O)(=O)N2CCN(C)CC2)cn1)C(=O)NC1CCCC(C)C1C (configuration not stated) | 6.55% | 
O=c1[nH]cnc2c1c(-c1ccccc1)cn2-c1ccc(F)cc1 | -46.3% | 
O=S(=O)(c1ccc2nc(N3CCN(c4cccc(Cl)c4)CC3)ccc2c1)N1CCCCC1 | 3.79% | 
Cc1ccccc1OS(=O)(=O)c1cccc([N+](=O)[O-])c1 | -32.3% | 
Cc1ccccc1Cn1c(C)c(C(=O)NCc2cccc(C(F)(F)F)c2)sc1=O | -0.425% | 
CC1=C(C(=O)N2CCOCC2)CC(CC(=O)NCCCN(C)C)C(=O)N1Cc1ccc(C(C)(C)C)cc1 (configuration not stated) | 23% | 
CC1CCc2c(nc3ncnn3c2Nc2ccc(OC(F)(F)F)cc2)C1 (configuration not stated) |  | 11.2 µM (active)
CCc1nc2c(OCC(N)=O)cccn2c1N(C)C(=O)c1ccc(OC)cc1 | 21.3% | 
CCOc1ccc(NC(=O)c2cn(C3CCCCC3)c(=O)c3c2c2ccccc2n3C)cc1 | 6.66% | 
OC[C@@H]1CN(C2CCCC2)C[C@H](n2cnc3c(NC4CCC4)ncnc32)O1 | -2.75% | 
COc1cc(OC)c(C(=O)N2CCCC2)cc1OC | 9.35% | 
CC1Cc2[nH][nH]c(=O)c2C(C2CC2)O1 (configuration not stated) | 5.46% | 
CNc1cncc(-c2cccc(C(=O)N3CCOCC3)c2)n1 | 2.33% | 
CCOC(=O)C1=C(C)Nc2nc3ccccc3n2C1c1cccs1 (configuration not stated) | -7.21% | 
COc1ccc(C(=O)O/N=C(\N)Cc2ccc(Cl)cc2Cl)cc1OC |  | 8.91 µM (active)
COc1ccc(NS(=O)(=O)c2cccc(C(=O)NCCc3ccc(S(N)(=O)=O)cc3)c2)cc1 | 8.26% | 
CCOc1ccc(CN2CCCN(C)CC2)cc1 | -20.5% | 
CC(=O)Nc1c(-c2ccc(C)cc2)nc2ccc(Cl)cn12 | 28.1% | 
COc1ccc(C(=O)C(OP(=O)(OC)OC)c2ccccc2OC)cc1 (configuration not stated) | 5.29% | 

Compound | activity change, negative = inhibition | Potency
C[C@H](CO)N1C[C@H](C)[C@@H](CN(C)C(=O)c2cnccn2)Oc2ncc(Br)cc2C1=O | 4.24% | 
Cn1c(=O)c2cc(NC(=O)NCCc3cccs3)ccc2n1Cc1cccc(C(F)(F)F)c1 | -22.3% | 
O=C(O)/C=C/C(=O)NNc1ccc([N+](=O)[O-])cc1 |  | 8.91 µM (active)
O=C(OCCOc1ccccc1F)c1cc(S(=O)(=O)N2CCOCC2)ccc1F | 1.47% | 
CCN(CC(=O)NCc1cccs1)S(=O)(=O)c1ccc(NC(C)=O)cc1 | 9.52% | 
Cc1cn([C@H]2C[C@H](O)[C@@H](/C=C/C(=O)NCCCc3ccccc3)O2)c(=O)[nH]c1=O | 21.9% | 
CCOC(=O)C1(CCOc2ccccc2)CCN(Cc2cc(OC)cc(OC)c2)CC1 |  | 10 µM (active)
Cc1nc2ccccc2nc1N/N=C/c1ccc(O)cc1O | -9.04% | 
Cc1ccc(C(=O)NNC(=O)CSc2nnc3ccccn23)cc1 | -23.9% | 
Oc1ccc2nc(Cc3ccccc3)[nH]c2c1 | 7.71% | 
COc1ccc([C@H]2CC(=O)C[C@@H](CCn3cc(CC4CCCC4)nn3)O2)cc1 | 21.5% | 
O=C(O)C1=C(C(=O)O)C2CCC1C2 | -13.1% | 
Cc1ccccc1-c1nc(CS(=O)(=O)CC(=O)NC(C)c2ccccc2)c(C)o1 (configuration not stated) |  | 4.47 µM (active)
Cc1ccc(S(=O)(=O)CCC(=O)OCC(=O)N(C)Cc2ccccc2)cc1 | 13.7% | 
CCCc1c(C(=O)O)cnn1-c1ccc(Cl)cc1 | 6.36% | 
CN(C)CCNC(=O)c1ccc(Cl)c2cc3ccccc3nc12 |  | 7.08 µM (active)
Cc1ccc(S(=O)(=O)c2c(COC(=O)c3cccc(Cl)c3)c(-c3ccccc3)nn2C)cc1 | -8.24% | 
CC1=C(C(=O)N2CCOCC2)CC(CC(=O)NCc2cccs2)C(=O)N1CCCN1CCCC1=O (configuration not stated) | 8.47% | 
COC(=O)[C@]12CCCCC=C1N(Cc1ccco1)C(=O)[C@H](CC(=O)NCCCCc1ccccc1)C2 | -33.9% | 
COc1cc(NC(=O)c2cc(C3CC3)nc3c2c(C)nn3-c2ccccc2)cc(OC)c1 |  | 10 µM (active)
COc1cnn(-c2ccc([N+](=O)[O-])cc2)c(=O)c1Cl | 16% | 
CC(=O)c1cccc(-c2cnc3c(NC=O)cc(-c4ccccc4Oc4ccccc4)cn23)c1 | -19.1% | 
COc1cc(CNC2CCCC2)c(Br)cc1OCc1ccccc1 |  | 3.16 µM (active)
